Among all 1,000 compounds or so, fewer than 10 were called active.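 Rule for the calls: active = fitted half-maximal concentration no higher than twice the top valid tested dose, with signal falling; inconclusive = flat curve with 30 to 70% inhibition, or poor fit; inactive = the rest.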 Only a sample is shown. Results with a measured potency or affinity are listed apart.
target: Golgi-associated PDZ and coiled-coil motif-containing protein (Homo sapiens) (UniProt Q9HD26); experiment: blockers of CAL PDZ–TMR peptide complex – biochemical, fluorescence polarization, untagged CAL PDZ, cherry-pick, set 2, dose response (AID 602254); details: Purified CAL PDZ; series mostly up to 60 µM; activity change, negative = inhibition: at the top concentration;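 note: 0% = DMSO neutral control and -100% = unlabeled peptide PRC23 positive control; more negative means stronger blocking of peptide binding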

Activity change, negative = inhibition, inactive:
C=CCNC(=S)NNC(=O)c1ccc(C)c(Cl)c1 0.039%, Cc1ccc(S(=O)(=O)c2nc(NN(C)C)sc2Cl)cc1 -1.6%, CC(=O)c1cccc(CN2CCN(CC=C(C)C)C(CCO)C2)c1 (stereo unspecified) -0.044%, CC1CCN(C(=O)CNC(=O)c2ccc(Cl)cc2Cl)CC1 -2.7%, CCn1nnc(NC(=O)Cc2ccc(Cl)cc2)n1 -0.719%, O=C(Nc1cccc(-n2cnnn2)c1)c1ccc(OC(F)(F)F)cc1 2.59%, O=C(c1cc(COc2ccccc2)on1)N1CCCC(CN2CCOCC2)C1 (stereo unspecified) 2.19%, CC(C)(C)n1ncc2c(=O)n(Cc3ccc(Cl)c(Cl)c3)cnc21 -3.02%, CSc1ccccc1OCc1cc(C(=O)N2CCN(c3ccccc3)CC2C)no1 (stereo unspecified) -4.89%, COc1cc(C(=O)NNC(=O)c2ccc3c(c2)OCCO3)cc(OC)c1OC 3.06%, COc1cc(S(=O)(=O)Nc2ccc(C(=O)NCC(=O)O)cc2)ccc1NC(C)=O -0.599%, O=C(N/N=C/c1cccnc1)c1[nH]ncc1Br -2.47%, CCOC(=O)c1ccc(NC(=O)C2CCCO2)cc1 (stereo unspecified) 5.12%, CC(=O)c1cccc(NC(=O)CCNC(=O)c2cccc(C)c2)c1 -1.3%, COc1cc(OC)c(C(=O)NCc2ccc3c(c2)OCO3)cc1OC 1.28%, CC1CC(C)CN(C(=O)CCn2c(=O)oc3ccccc32)C1 (stereo unspecified) 2.08%, Cc1ccc(CNS(=O)(=O)c2ccc(C(F)(F)F)cc2)n1C -2.84%, Cc1ccc2nc(N3CCN(Cc4nnnn4C4CCCC4)CC3)c(C#N)cc2c1 2.55%, Cc1ccc(Cn2c(=O)n(CCC(=O)NCc3ccc4c(c3)OCO4)c(=O)c3ccccc32)cc1 -1.22%, Cc1ccc2c(c1)N(CC(=O)Nc1ccccc1F)C(=O)CO2 0.409%, CC(C)(C)OC(=O)N1CCC(NC(=O)c2[nH]cnc2C(=O)Nc2cccc(Cl)c2)CC1 0.132%, COC(=O)c1ccc(OCC(O)CN2CCc3cc(OC)c(OC)cc3C2c2ccccc2)cc1 (stereo unspecified) 2.58%, COc1ccccc1OCC(O)Cn1nc(C)cc1C (stereo unspecified) 0.574%, O=C(O)c1ccccc1CSc1nnnn1-c1ccccc1 0.49%, CC(C)c1ccc(NC2CCCN(C(=O)c3ccnn3C)C2)cc1 (stereo unspecified) -3.14%, c1ccc(-c2ccccc2OCCOCCN2CCc3ccccc3C2)cc1 -1.05%, CCOc1ccccc1C(=O)NCC(=O)OCc1csc(CC(=O)Nc2ccc(C)cc2)n1 -1.29%, CCCn1nnc(NC(=O)c2ccc3c(c2)OCO3)n1 2.04%, CC(=O)n1nc(-c2ccccc2)nc1NCc1cccs1 1.06%, C/C(=N\OC(=O)c1cccc(C(F)(F)F)c1)c1sc(-c2ccccc2)nc1C -4.29%, COc1ccccc1-c1c(C)nn2c(N)c(-c3ccccc3)cnc12 -0.491%, CC(=O)c1ccc(OCc2cc(C(=O)NCCc3ccc(Cl)cc3)no2)cc1 -0.074%, Cc1c(C(=O)N2CCCCC2)c(S(=O)(=O)NCc2ccc(Cl)cc2)c(C)n1C -4.68%, O=C(c1ccc(S(=O)(=O)NCC2CCCO2)cc1)N1CCN(c2ccccc2)CC1 (stereo unspecified) 0.625%, O=C(Nc1cccc(C(=O)N2CCCCC2)c1)C1CC1 -0.502%, CCCN(CC(=O)Nc1ccccc1C)C(=O)CCCc1c[nH]c2ccccc12 -2.12%, O=C(COC(=O)Cc1c(F)cccc1Cl)NC(=O)c1ccccc1 -4.75%, Cc1ccccc1C(=O)NN1CCOCC1 1.4%, COc1ccc(CN(C)C(=O)CNC(=O)CNC(=O)c2ccc(Cl)cc2Cl)cc1F 0.378%, Cc1ccc(NC(=O)c2c(-c3ccccc3)noc2C)nc1 -14.1%, Cc1[nH]c2c(C(=O)N3CCCC(CCC(=O)NCc4ccccc4F)C3)cccc2c1C (stereo unspecified) -0.046%, Cc1ccc(C(C)C)cc1OCCn1cncn1 -1.32%, COCC(C)N1CCC(Oc2cccc(C(=O)NCCc3ccccc3)c2)CC1 (stereo unspecified) -1.25%, CC(=O)Nc1sc2c(c1C(N)=O)CCC2 2.98%, CCOc1ccc(NC(=O)CN(C)S(=O)(=O)c2cccs2)cc1 -3.37%, CCCCCN1CSC(=S)N(Cc2ccccc2)C1 -0.886%, COc1ccc(/C=N/NC(=O)CNC(=O)c2ccncc2)cc1OC 1.66%, O=C(Nc1ccccc1Cl)N1CCN(c2ccc3nnc(-c4ccccc4)n3n2)CC1 9.02%, CC(=O)Nc1ccc(-c2cc(NC(C)=O)n(-c3ccccc3)n2)cc1 -0.873%, FC(F)(F)c1ccccc1NC(=S)N1CCCC1 3.04%, COc1ccc(S(=O)(=O)N(C(C)=O)c2ccc3oc(=O)sc3c2)cc1 -5.88%, CCN(c1ccccc1)S(=O)(=O)c1ccc(C(=O)N2CCN(c3ccccc3)CC2)cc1 -4.12%, Cc1cc(C)c(C#N)c(Nc2cccc(C)c2C)n1 3.29%, COc1ccc(Br)cc1CNc1ccc2[nH]c(=O)[nH]c2c1 -3.88%, Cc1ccc(OCC(=O)N2CCN(C(=O)c3cccs3)CC2)cc1 0.824%, COc1ccccc1N(CC(=O)N1CCN(c2ccccc2)CC1)S(=O)(=O)c1ccc(C)cc1 -2.13%, O=S(=O)(c1ccccc1)N(CC(O)COc1ccccc1)c1ccccc1 (stereo unspecified) 0.464%, CC(C)=C1C(=O)NN(c2cccc(Cl)c2)C1=O 0.379%, O=C(c1ccc(-c2ccccc2)cc1)N1CCN(c2ccccn2)CC1 3.69%, Cc1cc(Br)ccc1NC(=O)CN1CCN(c2ccccn2)CC1 1.33%, COCC(=O)N1CCC(Oc2ccc(C(=O)NCc3cnc(C)cn3)cc2)CC1 -0.601%, Cc1ccc(S(=O)(=O)N(C)C)cc1NC(=S)N1CCc2ccccc21 0.484%, C/C(CC(=O)Nc1ccc2c(c1)OCCO2)=N\NC(=O)COc1ccc(Cl)c(C)c1 1.27%, COc1ccc(C(=O)NCC(=O)NCc2ccncc2)cc1 0.998%, Cn1nc(C(=O)Nc2nc(-c3ccccn3)cs2)c2ccccc2c1=O 1.73%, Cc1ccsc1C(=O)NNC(=O)c1cccc(S(=O)(=O)N2CCCC2)c1 -2.83%, COc1ccc(OCC(=O)Nc2ccccc2C(=O)N2CCOCC2)cc1 -1.76%, Cc1ccc(C(=O)Nc2cccc(C(=O)N3CCOCC3)c2)cc1Cl 4.43%, O=C(Nc1ccccc1C(=O)O)c1cccc(N2C(=O)c3ccccc3C2=O)c1 3.93%, Cc1cccc(OCCCn2c(CO)nc3ccccc32)c1 1.72%, O=c1[nH]c2ccccc2cc1CN(CC1CCCO1)S(=O)(=O)c1ccccc1 (stereo unspecified) 1.42%, COc1ccc(CC(=O)Nc2ccc(S(=O)(=O)Nc3cc(C)on3)cc2)cc1 2.22%, COc1ccccc1N1CCN(/N=C/c2ccc(O)cc2O)CC1 -1.14%, O=C(Nc1ccnn1C1CCN(CC2CC=CCC2)CC1)c1ccccc1Cl (stereo unspecified) -1.42%, COc1cccc(NC(=O)c2ccc3nsnc3c2)c1 1.47%, O=C(NCCCN1CCOCC1)c1ccc2c(c1)N(Cc1ccccc1)CCS2 7.62%, Cc1ccc(NC(=O)COc2ccccc2C(=O)NCCc2ccccc2)cc1 1.91%, O=C(COC(=O)c1ccc(NC(=O)C2CC=CCC2C(=O)O)cc1)c1ccccc1 (stereo unspecified) 4.39%, CCOC(=O)c1c(NC(=O)C2CCCCC2)sc2c1CCN(CC)C2 -0.655%, COc1ccc(CNc2ccc(-c3ccccc3OC)nn2)cc1 7.46%, CN(C(=O)c1cccc(C(F)(F)F)c1)C1CCCc2ccccc21 (stereo unspecified) -1.53%, Cc1n[nH]c(C)c1CCN(C)Cc1cn(C)nc1-c1ccc2c(c1)OCCO2 0.263%, COc1ccc(NC(=O)CC(CC(=O)O)c2cc(OC)c(OC)c(OC)c2)cc1 (stereo unspecified) 1.78%, Cc1ccc(NC(=S)N(CCCN2CCCC2)Cc2cccn2Cc2ccc(Cl)cc2)cc1C 7.5%, O=C1CN(C(=O)COc2ccc(F)cc2Br)c2ccccc2N1 -1.17%, O=C(C1CC1)N1CCc2cc(S(=O)(=O)N3CCOCC3)ccc21 2.05%, CS(=O)(=O)c1ccc(C(=O)NC2CCCc3ccccc32)cc1 (stereo unspecified) 4.04%, COC(=O)c1ccccc1NC(=S)N1CCN(C2CCCCC2)CC1 0.591%, Cc1ccccc1NC(=O)c1ccc(NC(=O)C2CCCO2)cc1 (stereo unspecified) -2.35%, CC(NC(=S)NC(=O)c1ccccc1Br)c1ccccc1 (stereo unspecified) 1.12%, COc1ccc(OC)c(-c2csc(NC(=O)c3ccc4c(c3)OCO4)n2)c1 0.356%, CCN(Cc1cnn(C)c1)C(=O)C1CCC(=O)N(CCc2ccc(OC)cc2)C1 (stereo unspecified) 0.165%, CC(=O)Nc1sc(NC(=O)c2ccc(C)cc2)nc1-c1cccs1 -1.3%, O=C(NCCc1ccccc1F)c1ccc2c(c1)OCCO2 2.65%, O=C(CNC(=O)c1ccccc1Cl)N/N=C/c1ccc2c(c1)OCO2 1.37%, CCc1nnc(NS(=O)(=O)c2ccc(N3C(=O)c4ccccc4C3=O)cc2)s1 1.69%, Cc1cccc(NC(=O)CCNC(=O)c2ccc(Br)cc2)c1 -2.95%, COC(=O)c1cc(S(=O)(=O)NCCN2CCN(c3ccccc3F)CC2)c[nH]1 0.413%, COc1ccc(CCNS(=O)(=O)c2ccccc2)cc1OC -8.76%, CCOC(=O)N1CCN(C(=O)c2ccc3c(=O)n(-c4ccc(OC)cc4OC)c(=S)[nH]c3c2)CC1 1.69%, COc1ccccc1/C=N/NC(=O)c1ccc2c(c1)OCO2 2.16%, COc1ccccc1C(=O)Nc1cccc2nc(C)ccc12 0.557%, O=C(Nc1ccc(F)cc1)C1CCCN1S(=O)(=O)c1cccc2nsnc12 (stereo unspecified) 1.12%, Cc1ccc(N(C)C(=O)C2CCCN2S(=O)(=O)c2cccc3nsnc23)cc1 (stereo unspecified) 0.114%, O=C(Nc1cccc(O)c1)c1ccc(NC(=O)C2CCCO2)cc1 (stereo unspecified) 0.422%, CC(=O)Nc1ccc(NC(=O)COC(=O)COc2ccc3ccccc3c2)cc1 -1.38%, COc1ccccc1CNC(=O)COC(=O)CC1CC2CCC1C2 (stereo unspecified) 5.21%, Cc1ccc(S(=O)(=O)Nc2c(C)n(C)n(-c3ccccc3)c2=O)cc1 -1.36%, C=CC(=O)NCc1ccc(-c2csnn2)cc1 -0.734%, CC(=O)NC(Cc1ccccc1)C(C)=O (stereo unspecified) -0.274%, CCSc1nnc(NC(=O)CN2C(=O)NC3(CCCC3)C2=O)s1 -1.53%
